“And” between values parts separate entries of the source, which are not always exact repeats. Equal values may be shown once. The source made the active and inactive calls. How the source made its calls: active means hit-call score of the fitted dose curve at least 0.9, where 1 is the maximum; inactive means score below 0.9.
Assay: BSK_hDFCGF_SRB: Viability Assessment in the BioMAP Diversity Plus: hDFCGF Assay (AID 2283061);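 further: cells exposed to compound for 24 h before the read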
Conditions: primary human foreskin fibroblasts
Protocol: BSK_hDFCGF is a cell-based, multiplexed-readout assay that uses foreskin fibroblast, a human skin primary cell, with measurements taken at 24 hours after chemical dosing in a 96-well plate.BSK_hDFCGF_SRB is an assay component measured in the BSK_hDFCGF assay. It measures 0.1% sulforhodamine related to cell death using Sulforhodamine staining technology.Data from the assay component BSK_hDFCGF_SRB was analyzed into 1 assay endpoint. This assay endpoint, BSK_hDFCGF_SRB, was analyzed with bidirectional fitting relative to DMSO as the negative control and baseline of activity. Using a type of viability reporter, gain or loss-of-signal activity can be used to understand changes in the signaling. Furthermore, this assay endpoint can be referred to as a primary readout, because this assay has produced multiple assay endpoints where this one serves a signaling function. To generalize the intended target to other relatable targets, this assay endpoint is annotated to the cell morphology intended target family, where the subfamily is cell conformation.
The levels of cell surface (or secreted, indicated by the prefix "s") biomarker endpoints were measured by ELISA. Overt cytotoxicity to cells in confluent adherent cultures (all systems other than the BT system) was assessed by measuring total protein levels using sulforhodamine B (SRB) staining in parallel cultures at the time of biomarker measurements, indicated as SRB endpoints. For proliferation assays for adherent cell types, individual cell types are cultured at sub-confluence and relative cell numbers quantified by SRB staining at time points optimized for each system (48 h: 3C and CASM3C systems; 72 h: BT and HDF3CGF systems; 96 h: SAg system). SRB was performed by staining cells with 0.1% SRB after fixation with 10% TCA and reading wells at 560 nm.Viability and proliferation of PBMC (T cells) was quantified by Alamar Blue reduction for the SAg and BT systems. For PBMC viability (referred to as PBMC Cytotoxicity within the assay endpoint names), cells were plated (75,000/well in a 96-well plate) and then chemical samples added for 1 h before addition of activators, SEB and TSST-1 (20 ng/mL final concentration each). Cells were incubated for 90 h. Then, Alamar Blue (20 uL/well) (Invitrogen, Cat DAL1100) was added for 6 h, and the plates were read with a fluorescence microplate reader at 546/580 nm (excitation/emission). For PBMC proliferation, cells were plated and activated as above but incubated for only 16 h prior to addition of Alamar Blue. Plates were read after 6 h.
In the case of CC1=C2C[C@H]3[C@@H](CC=C4C[C@@H](O)CC[C@@]43C)[C@@H]2CC[C@]12O[C@@H]1C[C@H](C)CN[C@H]1[C@H]2C, the outcome is reported as “inactive”.
With COS(=O)(=O)OC the outcome was “inactive”.
With CCNc1nc(NC(C)C)nc(SC)n1 the outcome was “inactive”.
In the case of O=C(N[C@H]1CN2CCC1CC2)c1cc2ccoc2cn1, the outcome is reported as “inactive”.
With C=CC(=O)NCNC(=O)C=C the outcome was “inactive”.
In the case of O=C(O)C(F)(F)C(F)(F)C(F)(F)C(F)(F)C(F)(F)C(F)(F)C(F)(F)C(F)(F)F, the outcome is reported as “inactive”.
With Cc1ccc(O)c(C)c1 the outcome was “inactive”.
In the case of CC(C)C(=O)OCC(C)(C)C(OC(=O)C(C)C)C(C)C (stereo not given), the outcome is reported as “inactive”.
In the case of CCC(C)(CC)c1cc(NC(=O)c2c(OC)cccc2OC)on1, the outcome is reported as “inactive”.
In the case of O=C(NC(=O)c1c(F)cccc1F)Nc1cc(Cl)c(OC(F)(F)C(F)F)c(Cl)c1, the outcome is reported as “inactive”.
In the case of CO/C=C(/C(=O)OC)c1ccccc1COc1cccc(C(F)(F)F)n1, the AC50 is reported as 10.7 µM (active).
In the case of CCSC(=O)N(CC)C1CCCCC1, the outcome is reported as “inactive”.
With CCOCCOC(C)=O the outcome was “inactive”.
With COc1ccc(O)c(C(C)(C)C)c1 the outcome was “inactive”.
With NS(=O)(=O)C(F)(F)C(F)(F)C(F)(F)C(F)(F)C(F)(F)C(F)(F)C(F)(F)C(F)(F)F the AC50 was 26.9 µM (active) and 55 µM (active) and 47.2 µM (active).
In the case of Clc1ccc(Cl)cc1, the outcome is reported as “inactive”.
For CN(C)c1nc(=O)n(C2CCCCC2)c(=O)n1C, the outcome was “inactive”.
In the case of CCCCCCCCCc1ccc(O)cc1, the AC50 is reported as 15.4 µM (active).
For O=S(=O)(O)C(F)(F)C(F)(F)C(F)(F)C(F)(F)F, the outcome was “inactive”.
In the case of CC(c1ccc(O)cc1)(c1ccc(O)cc1)c1ccc(O)cc1, the AC50 is reported as 29.2 µM (active).
For Cc1cccc([N+](=O)[O-])c1, the outcome was “inactive”.
For CN(C)CCO, the outcome was “inactive”.
For c1ccc(-c2ccccc2)cc1, the outcome was “inactive”.
For O=C(O)C(F)(F)C(F)(F)C(F)(F)C(F)(F)C(F)(F)F, the outcome was “inactive”.
With ClC(Cl)=C(c1ccc(Cl)cc1)c1ccc(Cl)cc1 the AC50 was 18.2 µM (active).
With CCC(=O)O[C@H]1CC[C@H]2[C@@H]3CCC4=CC(=O)CC[C@]4(C)[C@H]3CC[C@]12C the AC50 was 36.1 µM (active).
In the case of Cc1ccccc1O, the outcome is reported as “inactive”.
For CC#Cc1cc(C)nc(Nc2ccccc2)n1, the outcome was “inactive”.
In the case of O=S(=O)(O)C(F)(F)C(F)(F)C(F)(F)C(F)(F)C(F)(F)C(F)(F)F, the outcome is reported as “inactive”.
With C=CC(N)=O the outcome was “inactive”.
For CCC(C)(c1ccc(O)cc1)c1ccc(O)cc1, the AC50 was 27.7 µM (active).
In the case of O=NN(c1ccccc1)c1ccccc1, the outcome is reported as “inactive”.
In the case of CCCN(CCC)N=O, the outcome is reported as “inactive”.
With Oc1c(Cl)c(Cl)c(Cl)c(Cl)c1Cl the AC50 was 7.08 µM (active) and 12.4 µM (active).
With Cc1cc(O)ccc1Cl the outcome was “inactive”.
With N#Cc1ccc(N(CC(N)=O)CC(F)(F)F)cc1C(F)(F)F the outcome was “inactive”.
With C1CC2OC2CC1C1CO1 (stereo not given) the outcome was “inactive”.
In the case of O=C(O)C(F)(F)C(F)(F)C(F)(F)C(F)(F)C(F)(F)C(F)(F)C(F)(F)C(F)(F)C(F)(F)F, the AC50 is reported as 28.5 µM (active) and 48.8 µM (active) and 49 µM (active).
In the case of Clc1ccc(C(c2ccccc2Cl)C(Cl)(Cl)Cl)cc1 (stereo not given), the AC50 is reported as 6.8 µM (active).
In the case of CCOC(=O)C(O)(c1ccc(Cl)cc1)c1ccc(Cl)cc1, the outcome is reported as “inactive”.

Reference: PubChem BioAssay (EPA / NIEHS)
